Out of some 220,000 compounds screened, about 5,700 (2.6%) were called active. A call without a number means that no potency is given here. Another 18% or so got no clear call; they are omitted. Calls follow the shape of the dose curve; as a rule, active = well fitted inhibition curve with a large enough effect; inconclusive = small, poorly fitted or top-dose-only effect; inactive = no such curve, though single readings can be large or run the other way. The sample as a whole holds a higher share of actives than the screen did.
Each compound was assayed against Lysine-specific demethylase 5B (Homo sapiens) (UniProt Q9UGL1) (assay: Primary screen for KDM5B Histone Demethylases FDH-coupled qHTS). Details: FDH-coupled NADH fluorescence (FDH is formaldehyde dehydrogenase); series mostly up to 57.7 µM.
Lysine-specific demethylase 5B (Homo sapiens), sequence (Q9UGL1 whole entry, looked up): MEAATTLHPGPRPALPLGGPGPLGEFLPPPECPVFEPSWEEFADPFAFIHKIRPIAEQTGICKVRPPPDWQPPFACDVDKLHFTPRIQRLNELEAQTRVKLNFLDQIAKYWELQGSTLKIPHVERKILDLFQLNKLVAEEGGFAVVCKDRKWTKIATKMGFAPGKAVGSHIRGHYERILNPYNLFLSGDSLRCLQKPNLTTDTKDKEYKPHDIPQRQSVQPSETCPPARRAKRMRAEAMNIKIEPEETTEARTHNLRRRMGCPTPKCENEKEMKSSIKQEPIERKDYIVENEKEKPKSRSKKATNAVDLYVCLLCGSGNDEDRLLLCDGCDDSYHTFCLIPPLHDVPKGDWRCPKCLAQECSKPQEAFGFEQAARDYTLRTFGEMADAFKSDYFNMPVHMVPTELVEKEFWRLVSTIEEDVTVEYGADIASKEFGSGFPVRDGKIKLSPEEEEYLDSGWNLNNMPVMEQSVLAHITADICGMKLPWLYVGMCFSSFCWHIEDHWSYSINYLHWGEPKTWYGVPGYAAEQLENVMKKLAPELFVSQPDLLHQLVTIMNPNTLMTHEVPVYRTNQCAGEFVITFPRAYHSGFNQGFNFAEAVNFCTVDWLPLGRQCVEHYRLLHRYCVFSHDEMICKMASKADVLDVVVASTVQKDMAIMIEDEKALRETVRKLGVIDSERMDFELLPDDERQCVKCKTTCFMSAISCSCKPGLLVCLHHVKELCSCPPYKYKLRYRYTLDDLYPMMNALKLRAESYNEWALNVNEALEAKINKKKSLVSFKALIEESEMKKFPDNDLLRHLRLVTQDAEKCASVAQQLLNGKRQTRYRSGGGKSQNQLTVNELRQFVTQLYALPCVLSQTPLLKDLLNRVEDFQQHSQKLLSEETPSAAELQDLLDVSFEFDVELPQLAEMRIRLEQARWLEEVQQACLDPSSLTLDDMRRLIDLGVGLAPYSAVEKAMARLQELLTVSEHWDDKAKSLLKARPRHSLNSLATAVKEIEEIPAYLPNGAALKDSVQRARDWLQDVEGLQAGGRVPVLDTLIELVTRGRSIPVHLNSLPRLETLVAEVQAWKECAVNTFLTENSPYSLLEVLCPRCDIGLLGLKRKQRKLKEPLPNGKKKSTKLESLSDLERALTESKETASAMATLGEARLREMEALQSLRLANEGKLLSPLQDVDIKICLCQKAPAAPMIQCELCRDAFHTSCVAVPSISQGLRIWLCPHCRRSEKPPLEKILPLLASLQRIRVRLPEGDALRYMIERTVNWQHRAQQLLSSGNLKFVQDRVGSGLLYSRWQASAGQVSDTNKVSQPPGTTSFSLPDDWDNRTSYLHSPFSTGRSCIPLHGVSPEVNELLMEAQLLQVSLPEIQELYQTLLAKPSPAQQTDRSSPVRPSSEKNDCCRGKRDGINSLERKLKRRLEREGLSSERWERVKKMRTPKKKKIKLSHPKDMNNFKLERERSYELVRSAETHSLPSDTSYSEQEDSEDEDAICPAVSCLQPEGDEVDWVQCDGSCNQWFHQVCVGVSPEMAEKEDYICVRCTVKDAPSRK
How it was run: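 Here, H3K4me3 peptide (12.5 µM in substrate mix) is demethylated by KDM5BΔAP, 200 nM final, after 10 min compound exposure. Formaldehyde product is coupled through FDH (0.25 U/mL in mix) to NADH fluorescence; 30-min ΔRFU feeds dose-response curves.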
With `O=c1[nH]c(C2CCN(Cc3ccccc3)CC2)nc2ccc(F)cc12` the Potency was “inactive”.
With `COc1ccc(OC)c(C2C3=C(CC(C)(C)CC3=O)Nc3nc(-c4cccc(C)c4)nn32)c1` (centres undefined) the Potency was “inactive”.
With `COc1ccc(Nc2ccccc2)cc1` the Potency was “inactive”.
In the case of `C=CCN(C)C(=O)[C@@H](C)C1CC[C@@]2(C)Cc3sc(NS(=O)(=O)c4ccc(Cl)cc4)nc3[C@@H](C)[C@@H]2[C@H]1O` (some centres undefined), the Potency is reported as 28.2 µM (active).
`Cc1ccc(-n2nnnc2SCc2nc3ccsc3c(=O)[nH]2)c(C)c1` was tested, and the Potency was “inactive”.
For `C=CCOC/C=C/C#CCN(CC=C)Cc1ccc(OC)cc1OC`, the Potency was “inactive”.
In the case of `C=CCNC(=O)c1ccc2ccnn2c1`, the Potency is reported as 31.6 µM (active).
`O=C(N[C@@H]1CN(Cc2c(F)cccc2F)C[C@H]1CO)c1ccccc1` was tested, and the Potency was “inactive”.
With `CCNC(=O)Nc1ccc(S(=O)(=O)Nc2cnc(C)nc2C)cc1` the Potency was “inactive”.
With `O=C(Nc1cccn2nc(C3CCC3)nc12)c1cccc(F)c1` the Potency was “inactive”.
For `Cc1ccccc1NC(=O)C1CC(=O)Nc2nc(SCc3ccccc3)nn21` (centres undefined), the Potency was “inactive”.
In the case of `COc1ccc(C(=O)NCc2nnc3ccc(-c4ccc(C)cc4)nn23)cc1F`, the Potency is reported as 28.2 µM (active).
`CCc1cccc(CC)c1NC(=O)C(C)Sc1ccc(C)cc1` (centres undefined) was tested, and the Potency was “inactive”.
In the case of `CN(C)C(=O)c1cc(-c2cccc(C(F)(F)F)c2)c2nncn2n1`, the Potency is reported as 100 µM (active).
`N#Cc1nc(/C=C/c2ccc(F)cc2)oc1NC1CCCCC1` was tested, and the Potency was “inactive”.
`COCCNC(=O)c1cc(-c2cccc(Cl)c2)on1` was tested, and the Potency was “inactive”.
With `O=C(NC1CCCCC1)c1ccc2c(c1)N(Cc1ccc(Cl)cc1)C(=O)c1ccccc1S2=O` (centres undefined) the Potency was “inactive”.
`COc1cccc(-c2cc(C3CCN(C(=O)Nc4ccccc4C)CC3)[nH]n2)c1` was tested, and the Potency was “inactive”.
In the case of `O=C(c1cnccn1)N1CC2CC(C1)[C@H]1CCCC(=O)N1C2` (some centres undefined), the Potency is reported as “inactive”.
With `CCNCc1ccccc1C(F)(F)F` the Potency was “inactive”.
In the case of `CC1(C(=O)NCC2CCCO2)CCCc2cnc(Nc3ccccc3)nc21` (centres undefined), the Potency is reported as “inactive”.
In the case of `Cn1ccc(Nc2cc3c(cn2)CN(CCc2ccccc2)CCN3)n1`, the Potency is reported as “inactive”.
In the case of `COc1ccc(-c2cc3c(=O)n(CCNC(=O)c4ccc(OC)cc4OC)ccn3n2)cc1`, the Potency is reported as 35.5 µM (active).
In the case of `CCc1ccc(C(=O)Nc2ccccc2O)o1`, the Potency is reported as “inactive”.
With `CN(C)C[C@@H]1CN(S(C)(=O)=O)C[C@H]1NC(=O)c1cccc(F)c1` the Potency was “inactive”.
`COCCNC(=O)[C@@H]1C[C@@H](O)CN1C1CCN(C(=O)CCc2ccccc2)CC1` was tested, and the Potency was “inactive”.
In the case of `Cc1nn2c(c1-c1ccccc1C(C)C)N(C(=O)c1cnccn1)CCC2`, the Potency is reported as “inactive”.
`COc1ccccc1NC(=O)C1CCN(c2nc3ccccc3nc2OC)CC1` was tested, and the Potency was “inactive”.
In the case of `CCc1ccc(N(CC)C(=O)C(=O)c2c[nH]c3ccccc23)cc1`, the Potency is reported as “inactive”.
For `Cn1cnnc1C1CCCN(S(=O)(=O)N2CCCCC2)C1` (centres undefined), the Potency was “inactive”.
With `Fc1ccc(-c2cnc3n[nH]c(-c4ccc5c(c4)OCO5)c3n2)cc1` the Potency was “inactive”.
`Cc1cc(-c2cn(C)c(=O)n3cc(COc4ccccc4)nc23)ccn1` was tested, and the Potency was “inactive”.
With `COc1cccc(CN2Cc3nc(Nc4cccc(F)c4)ccc3OCC2=O)c1` the Potency was 28.2 µM (active).
In the case of `O=C(CCc1ncc(-c2ccc(F)cc2)o1)NC1CCN(Cc2ccccc2)C1` (centres undefined), the Potency is reported as “inactive”.
For `CC(C)C1=C/C(=C/c2ccccc2)C(C)/C(=C/c2ccccc2)C1=O` (centres undefined), the Potency was “inactive”.
`Cn1cc(S(=O)(=O)N2CCC(C(=O)Nc3ccc(OC(F)F)c(Cl)c3)CC2)cc1C(N)=O` was tested, and the Potency was “inactive”.
`Cc1nn2c(c1-c1ccccc1N1CCCC1)N(C(=O)c1ccn(C)n1)CCC2` was tested, and the Potency was 7.94 µM (active).
`O=C(Nc1ccc2oc(-c3cccc(Cl)c3)nc2c1)c1ccc(F)cc1` was tested, and the Potency was “inactive”.
With `COc1ccccc1-n1nc(CC(N)=O)nc1C1CCCCn2nnnc21` (centres undefined) the Potency was “inactive”.
For `CN(C)C[C@@H]1CN(Cc2ccccn2)C[C@H]1NC(=O)c1ccc2cc[nH]c2c1`, the Potency was 28.2 µM (active).
`COc1nc2nc(CCc3ccccc3)n(C)c2cc1-c1cncnc1` was tested, and the Potency was “inactive”.
With `CC(C)(C)C(=O)Cn1ccn2nc3c(c2c1=O)CCCC3` the Potency was “inactive”.
For `CCC(=O)c1ccc(OC(=O)c2cc3ccccc3oc2=O)cc1`, the Potency was “inactive”.
For `O=C(Nc1cccc(Cl)c1)[C@@H]1C[C@H](c2ccc(F)cc2)N([S+](=O)([O-])C2CC2)C1`, the Potency was “inactive”.
With `Cc1ccc(C(=O)N2CC[C@H](CO)[C@H](NC(=O)C3CC3)C2)cn1` the Potency was “inactive”.
`Cc1ccc(C(=O)NCc2nc(C)cs2)cn1` was tested, and the Potency was “inactive”.
For `Cc1cccc(N2CCN(C(=O)c3cc4n(n3)CC(c3ccc(Cl)cc3)OC4)CC2)c1` (centres undefined), the Potency was “inactive”.
With `Cc1cccc(N2CCN(C(=O)c3cnc(N4CCCC4)nc3C)CC2)c1C` the Potency was “inactive”.
With `CC(CNC(=O)c1cc2ccccc2[nH]1)c1ccccc1` (centres undefined) the Potency was “inactive”.
With `O=C(COc1ccccc1)N1CC2(C1)CN(Cc1ccc(Cl)cc1)C(=O)O2` the Potency was “inactive”.
With `Cc1ccc(-c2nc3ccc(C(=O)N4CCC(CC(=O)N5CCCCCC5)CC4)cc3o2)cc1` the Potency was “inactive”.
For `Cc1cn2nc(C(=O)NCc3ccc(F)cc3)cc2c(N2CCCC2)n1`, the Potency was 25.1 µM (active).
With `Cc1ccc2c(Cn3cc(S(=O)(=O)N(C)C)ccc3=O)cc(=O)oc2c1` the Potency was “inactive”.
`Cc1cccc(-c2cnc3n[nH]c(-c4ccc5c(c4)OCO5)c3n2)c1` was tested, and the Potency was “inactive”.
For `C[S+](=O)([O-])c1cccc(-c2ncc3c(n2)OCCN(Cc2ccc(F)cc2F)C3=O)c1`, the Potency was “inactive”.
With `Cc1ccc(S(=O)(=O)N(C)Cc2ccccc2C(F)(F)F)cc1` the Potency was “inactive”.
`Cc1csc(SCc2cc(Cl)c3c(c2)OCCO3)n1` was tested, and the Potency was “inactive”.
`Cc1ccc(Nc2n[nH]nc2C(=O)Nc2ccc(C)cc2Cl)cc1` was tested, and the Potency was “inactive”.
`CCOc1ccc(-c2cc3c(=O)n(CCNC(=O)c4ccc(OC)cc4C)ccn3n2)cc1` was tested, and the Potency was 28.2 µM (active).
`COc1cc2c(C(=O)N(C)c3cc(Cl)ccc3OC)cn(C)c(=O)c2cc1OC` was tested, and the Potency was “inactive”.
In the case of `Cc1cnc(C)c(N2CCN(C(=O)[C@H]3CC[C@@H](N)C3)CC2)n1`, the Potency is reported as 22.4 µM (active).
For `Cc1nn2c(c1-c1ccccc1-c1ccccc1)N(C(=O)CN1CCOCC1)CCC2`, the Potency was “inactive”.
`CC(C)CCNC(=O)NC(=O)CSc1nnc(-c2ccccc2)c(-c2ccccc2)n1` was tested, and the Potency was “inactive”.
With `CC1CCN(C(=O)CCNc2c(-c3ccc(F)cc3)nc3cnccn23)CC1` the Potency was 31.6 µM (active).
In the case of `Cc1cc(C)n(CCC(=O)N[C@@H]2CN(S(C)(=O)=O)C[C@H]2CN(C)C)n1`, the Potency is reported as “inactive”.
`Cc1ccc(C(NC(=O)c2ccccc2Cl)C(Cl)(Cl)Cl)cc1` (centres undefined) was tested, and the Potency was “inactive”.
`O=C(c1ccoc1)N1CCCN(C(=O)C2COc3ccccc3C2)CC1` (centres undefined) was tested, and the Potency was “inactive”.
With `CC1CCC2(CC1)NC(=O)N(CC(=O)NCc1ccco1)C2=O` (centres undefined) the Potency was “inactive”.
In the case of `COCCN(C)C[C@H]1C[C@H](CO)CN(C(=O)c2ccc(C(C)C)[nH]c2=O)C1`, the Potency is reported as “inactive”.
With `CCCC(=O)Nc1ccc(-c2csc(NC)n2)cc1` the Potency was “inactive”.
In the case of `c1cncc(CNc2cc(-c3cnc4ccccc4n3)c3cc[nH]c3n2)c1`, the Potency is reported as “inactive”.
For `O=C(NCc1ccccc1)N1CCN2C(=O)NC[C@H]2C1`, the Potency was “inactive”.
`Cc1ccccc1CNC(=O)c1ccc2c(c1)CCCC2` was tested, and the Potency was “inactive”.
With `COc1ccc(CN2CCn3c(nn(-c4ccncc4)c3=O)C2)cc1` the Potency was “inactive”.
`COCCn1c(C)nnc1-c1cc(-c2cccc(F)c2)ccn1` was tested, and the Potency was “inactive”.
`N#CCCN1CCN(C(=O)c2cn3ccnc(-c4ccc(F)cc4)c3n2)CC1` was tested, and the Potency was “inactive”.
For `COc1ccc2cc(-c3[nH]ncc3CN3CCN(c4cccc(C)n4)CC3)ccc2c1`, the Potency was 28.2 µM (active).
With `O=C(Nc1ccc(C(=O)N2CCOCC2)cc1)Nc1cccc(C(F)(F)F)c1` the Potency was “inactive”.
With `Cc1ccccc1-c1cc(C(=O)NCCN2CCNC2=O)c2c(c1)N(C)CCO2` the Potency was 39.8 µM (active).
For `Cc1ccccc1/C=C1\Oc2cc(OS(C)(=O)=O)ccc2C1=O`, the Potency was “inactive”.
`O=C(c1cnc[nH]1)N1C[C@@H](COCC2CC2)[C@H](c2ccccn2)C1` was tested, and the Potency was “inactive”.
For `O=c1cc(-c2ccccn2)oc2c(-c3ccccc3F)nccc12`, the Potency was 17.8 µM (active).
For `O=C(Cc1ccc(Cl)cc1)NCc1nnc2ccc(-c3ccc(F)cc3)nn12`, the Potency was 25.1 µM (active).
For `Cn1c(=O)c2c(ncn2CCC(=O)Nc2ccc(F)cc2F)n(C)c1=O`, the Potency was “inactive”.
In the case of `O=C(COc1ccccc1)Nc1ccc2c(=O)c3ccccc3oc2c1`, the Potency is reported as “inactive”.
`O=C(Cn1ncn2nc(-c3cccs3)cc2c1=O)N1CCCCCC1` was tested, and the Potency was “inactive”.
For `Cc1nc2cc(C(=O)Nc3ccc(N(C)C)cc3)ccc2n1-c1ccccc1`, the Potency was “inactive”.
With `O=C(c1cccc(Br)c1)N1CCN(C2=NS(=O)(=O)c3ccccc32)CC1` the Potency was “inactive”.
In the case of `O=C(CSc1nc(-c2cccc(F)c2)[nH]c1-c1ccccc1)Nc1ccc2c(c1)OCO2`, the Potency is reported as “inactive”.
For `Cc1cc(NC(=O)CSc2nc(=O)cc(N)n2-c2ccc(F)cc2)no1`, the Potency was “inactive”.
For `CN(C)C[C@@H]1CN(c2ncccn2)C[C@H]1NC(=O)CCc1ccccc1`, the Potency was 28.2 µM (active).
With `O=C(Cn1nc2c(cc1=O)CCCC2)Nc1cc(C(F)(F)F)ccc1Cl` the Potency was “inactive”.
In the case of `CN(C)C[C@@H]1CN(c2ncccn2)C[C@H]1NC(=O)c1cc(Cl)ccc1F`, the Potency is reported as 31.6 µM (active).
With `O=C(NC1CC1)c1ccc2c(c1)C1(CCN(CC3CC3)C1)CN2Cc1ccccc1` (centres undefined) the Potency was 31.6 µM (active).
For `COCCOc1ccnc(-c2noc([C@@H]3CCCN3Cc3ccc(Cl)cc3)n2)c1`, the Potency was “inactive”.
For `CCC(C(=O)Nc1cccc(-c2nc3cccnc3s2)c1C)c1ccccc1` (centres undefined), the Potency was “inactive”.
In the case of `Cc1cccc(-c2cccc(NC(=O)C3CCCN(C(=O)CC(F)(F)F)C3)c2)c1` (centres undefined), the Potency is reported as “inactive”.
For `CSc1ncc(C(=O)Nc2ccc(Cl)cc2)c(C(F)(F)F)n1`, the Potency was “inactive”.
`COc1cccc(NC(=O)Nc2cc(-c3nc4ccccc4o3)ccc2OC)c1` was tested, and the Potency was “inactive”.
`COc1cccc(-c2nc3ccc(-c4ccc5c(c4)OCO5)cc3o2)c1OC` was tested, and the Potency was “inactive”.
With `COc1ccc2[nH]c3c(c2c1)CCNC31CCN(C(=O)c2ccccc2)CC1` the Potency was “inactive”.
For `COc1ccc(NC(=O)O[C@@H]2CO[C@H]3[C@@H]2OC[C@@H]3NC(=O)C2CCCCC2)cc1`, the Potency was “inactive”.
For `O=C1Cc2cc(-c3csc(Nc4ccc(F)cc4)n3)ccc2N1`, the Potency was “inactive”.
With `CCn1ccc2cc(S(=O)(=O)N3CCC(C(=O)N4CCN(C)CC4)CC3)ccc21` the Potency was “inactive”.
Also: nearly all actives have a fitted effect of over 70% in size.
Potency is read from the fitted curve at half-maximal effect.
